The text below walks through data of PubChem BioAssay (EPA / NIEHS).

Active and inactive are the calls of the source. Rule for the calls: active = hit-call score of the fitted dose curve at least 0.9, where 1 is the maximum; inactive = score below 0.9.

Assay [1] in a line: ATG_ISRE_CIS: Attagene CIS-FACTORIAL HepG2 Assay for human Interferon Regulatory Factor 1 (IRF1) binding to an Interferon-Stimulated Response Element (ISRE) (AID 2282948). The conditions noted are these: HepG2 ISRE cis-reporter (Attagene), mRNA transcription readout; actives raise or lower the signal. The method, boiled down:
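Endogenous transcription factor activity read as reporter transcript abundance via RT-PCR and capillary electrophoresis. HepG2 cells transiently transfected, 24 h chemical exposure. Gain or loss fitted against DMSO baseline.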

Assay [2] in a line: ATG_M_32_CIS: Attagene CIS-FACTORIAL HepG2 Assay for M32 Transcription Factor (Internal Marker) (AID 2282949).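 Note: background control marker of the multiplexed CIS panel rather than a real target.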 As to conditions: HepG2 Attagene cis-factorial M32 reporter, mRNA; actives raise or lower the signal. The method, boiled down:
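HepG2 transfectants (cis-regulated reporter transcription units) dosed 24 h. Reporter mRNA by RT-PCR plus CE, analysed as gain or loss relative to DMSO.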

Assay [3] is described as follows: ATG_M_06_CIS: Attagene CIS-FACTORIAL HepG2 Assay for M06 Transcription Factor (Internal Marker) (AID 2282950). As to conditions: HepG2 Attagene CIS-FACTORIAL M06 internal marker reporter; actives raise or lower the signal. The method, boiled down:
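Fluorescence-labelled RT-PCR products from cis-promoter reporter units, cut with HpaI and resolved by capillary electrophoresis, give the signal. Cells are human HepG2, dosed for 24 h. Serves as background control, fitted relative to DMSO.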

The target in assay [4] is Hypoxia-inducible factor 1-alpha (Homo sapiens) (UniProt Q16665). Description: ATG_HIF1a_CIS: Attagene CIS-FACTORIAL HepG2 Assay for human Hypoxia Inducible Factor 1 (HIF1A) (AID 2282951). As to conditions: HepG2 Attagene cis-factorial HIF1a reporter transcription; actives raise or lower the signal. The method, boiled down:
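In this multiplexed cell assay, HepG2 cells bearing transfected cis reporters are dosed for 24 h and reporter mRNA is read by RT-PCR plus capillary electrophoresis; signal increases and decreases are both scored against DMSO.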

Assay [5] has as its target Hepatocyte nuclear factor 6 (Homo sapiens) (UniProt Q9UBC0). Description: ATG_HNF6_CIS: Attagene CIS-FACTORIAL HepG2 Assay for human Hepatocyte Nuclear Factor 6 (HNF6) (AID 2282952). As to conditions: HepG2 Attagene cis-factorial HNF6 reporter transcription; actives raise or lower the signal. The method, boiled down:
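Readout: fluorescent reporter-transcript fragments resolved by capillary electrophoresis after RT-PCR, reflecting endogenous factor activity in transfected HepG2. Exposure 24 h. Gain or loss of signal fitted bidirectionally against DMSO.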

Assay [6] is described as follows: ATG_PBREM_CIS: Attagene CIS-FACTORIAL HepG2 Assay for human Phenobarbital-responsive Enhancer Module (PBREM) (AID 2282955). The conditions noted are these: HepG2 PBREM cis-reporter, Attagene multiplexed transcription; actives raise or lower the signal. The method, boiled down:
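After a 24 h incubation with test chemical, transfected HepG2 cells yield total RNA; reporter-specific RT-PCR products are fluorescently labelled, HpaI-digested and resolved by capillary electrophoresis against ROX size standards.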

Assay [7] concerns the target Paired box protein Pax-6 (Homo sapiens) (UniProt P26367). Description: ATG_Pax6_CIS: Attagene CIS-FACTORIAL HepG2 Assay for human Paired Box 6 (PAX6) (AID 2282956). As to conditions: HepG2 CIS-FACTORIAL PAX6 reporter transcription, RNA readout; actives raise or lower the signal. The method, boiled down: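 Read-out is reporter transcript level, measured by RT-PCR with fluorescent primer extension and capillary electrophoresis after 24 h dosing of transfected HepG2 cells. Activity in either direction fitted relative to DMSO control.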

A short description of assay [8]: ATG_PXRE_CIS: Attagene CIS-FACTORIAL HepG2 Assay for human Pregnane X Receptor Element (PXRE) (AID 2282957). As to conditions: HepG2 Attagene CIS-FACTORIAL PXRE reporter, mRNA; actives raise or lower the signal. The method in brief:
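Read-out: fluorescence of reporter-specific RT-PCR products resolved by capillary electrophoresis, fitted bidirectionally relative to DMSO. Human HepG2 liver cells carried transfected cis-promoter reporter units and were exposed to chemicals for 24 h.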

A short description of assay [9]: ATG_PPRE_CIS: Attagene CIS-FACTORIAL HepG2 Assay for human Peroxisome Proliferator-activated Response Element (PPRE) (AID 2282958). The conditions noted are these: HepG2 PPRE cis-element reporter, Attagene transcription factor profiling; actives raise or lower the signal. The method, boiled down: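 Multiplexed reporter transcription units under cis-regulatory promoters were transfected into HepG2 cells to capture endogenous factor activity. A 24 h incubation preceded RNA isolation and fluorescent RT-PCR fragment analysis.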

A short description of assay [10]: ATG_RORE_CIS: Attagene CIS-FACTORIAL HepG2 Assay for human RAR-related Orphan Receptor Element (RORE) (AID 2282959). The conditions noted are these: HepG2 Attagene cis-factorial RORE reporter, mRNA; actives raise or lower the signal. The method, boiled down:
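Fluorescence intensity of reporter-specific cDNA fragments, separated by capillary electrophoresis, gives the signal. Source: HepG2 liver cells transiently transfected with cis-element reporters and exposed 24 h; DMSO-normalized bidirectional fit.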

Assay [11] can be described thus: ATG_Sox_CIS: Attagene CIS-FACTORIAL HepG2 Assay for human SRY-box transcription factor (SOX) (AID 2282960). The conditions noted are these: HepG2 Attagene cis-factorial SOX reporter, mRNA; actives raise or lower the signal. The method in brief: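 After 24 h of chemical treatment, transfected HepG2 reporter cells are lysed for total RNA. Transcript levels come from RT-PCR with labelled primer extension and capillary electrophoresis, analysed bidirectionally versus DMSO.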

The target of assay [12] is Transcription factor Sp1 (Homo sapiens) (UniProt P08047). The experiment in a line: ATG_Sp1_CIS: Attagene CIS-FACTORIAL HepG2 Assay for human Specificity Protein 1 (Sp1) (AID 2282961). As to conditions: HepG2 Sp1 cis-reporter transcription, actives raise or lower the signal. The method in brief: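 Sp1-driven reporter mRNA, read as capillary electrophoresis fluorescence after RT-PCR, in transiently transfected HepG2 cells dosed for 24 h; signal change in either direction relative to DMSO.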

Assay [13] in a line: ATG_SREBP_CIS: Attagene CIS-FACTORIAL HepG2 Assay for human Sterol Regulatory Element Binding (SREBP) (AID 2282962). The conditions noted are these: HepG2 Attagene cis-factorial SREBP reporter, mRNA; actives raise or lower the signal. The method in brief: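 Endogenous SREBP activity read as cis-element-driven reporter transcript in transiently transfected HepG2, 24 h post-dosing; quantified via RT-PCR plus capillary electrophoresis of fluorescent fragments. Gain or loss of signal fitted relative to DMSO baseline.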

For assay [14], the target named is Signal transducer and activator of transcription 3 (Homo sapiens) (UniProt P40763). Description: ATG_STAT3_CIS: Attagene CIS-FACTORIAL HepG2 Assay for human Signal Transducer and Activator of Transcription 3 (STAT3) (AID 2282963). The conditions noted are these: HepG2, Attagene cis-factorial STAT3 reporter transcription; actives raise or lower the signal. The method in brief: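 Readout is reporter transcript quantified by RT-PCR and capillary electrophoresis, with 6-FAM primer extension and HpaI digestion. Total RNA is taken 24 h after dosing transiently transfected HepG2 carrying cis-regulated reporter units. Bidirectional fit against DMSO.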

Assay [15] can be described thus: ATG_TA_CIS: Attagene CIS-FACTORIAL HepG2 Assay for human TA Basal Promoter (AID 2282964). As to conditions: HepG2 Attagene CIS-factorial TA basal promoter reporter; actives raise or lower the signal. The method, boiled down: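 Multiplexed mRNA reporter assay, HepG2, 24 h. Reporter cDNA amplified, 6-FAM primer-extended, HpaI-cut, CE-sized; DMSO = negative control and baseline.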

A short description of assay [16]: ATG_TCF_b_cat_CIS: Attagene CIS-FACTORIAL HepG2 Assay for human T-Cell-Factor with beta-catenin (TCF/b-cat) (AID 2282965). The conditions noted are these: HepG2 TCF/beta-catenin cis-reporter transcription, actives raise or lower the signal. The method in brief: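 Endogenous transcription factor activity is captured through cis-promoter reporter constructs transiently introduced into human HepG2 liver cells. Induced reporter mRNA is measured after 24 h and fitted bidirectionally relative to DMSO.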

For assay [17], the target named is Heat shock factor protein 1 (Homo sapiens) (UniProt Q00613). The experiment in a line: ATG_HSE_CIS: Attagene CIS-FACTORIAL HepG2 Assay for human Heat Shock Transcription Factor 1 (HSE) (AID 2282953). As to conditions: HepG2 HSE cis-reporter, Attagene RNA transcription; actives raise or lower the signal. The method, boiled down: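 After a 24 h incubation with test chemical, transfected HepG2 cells were harvested for RNA; reporter transcripts were measured by RT-PCR and capillary electrophoresis. Values reflect gain or loss of signal relative to DMSO.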

The nature of assay [18]: ATG_MRE_CIS: Attagene CIS-FACTORIAL HepG2 Assay for human Metal Responsive Element (MRE) (AID 2282954). The conditions noted are these: HepG2 MRE cis-reporter transcription, Attagene multiplex; actives raise or lower the signal. The method, boiled down:
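Endogenous MRE-dependent transcription read as reporter mRNA in transiently transfected human HepG2 cells at 24 h. RNA reverse-transcribed, PCR-amplified, labelled and resolved by capillary electrophoresis; gain or loss relative to DMSO.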

Chain of Heat shock factor protein 1 (Homo sapiens) (Q00613 whole entry, looked up): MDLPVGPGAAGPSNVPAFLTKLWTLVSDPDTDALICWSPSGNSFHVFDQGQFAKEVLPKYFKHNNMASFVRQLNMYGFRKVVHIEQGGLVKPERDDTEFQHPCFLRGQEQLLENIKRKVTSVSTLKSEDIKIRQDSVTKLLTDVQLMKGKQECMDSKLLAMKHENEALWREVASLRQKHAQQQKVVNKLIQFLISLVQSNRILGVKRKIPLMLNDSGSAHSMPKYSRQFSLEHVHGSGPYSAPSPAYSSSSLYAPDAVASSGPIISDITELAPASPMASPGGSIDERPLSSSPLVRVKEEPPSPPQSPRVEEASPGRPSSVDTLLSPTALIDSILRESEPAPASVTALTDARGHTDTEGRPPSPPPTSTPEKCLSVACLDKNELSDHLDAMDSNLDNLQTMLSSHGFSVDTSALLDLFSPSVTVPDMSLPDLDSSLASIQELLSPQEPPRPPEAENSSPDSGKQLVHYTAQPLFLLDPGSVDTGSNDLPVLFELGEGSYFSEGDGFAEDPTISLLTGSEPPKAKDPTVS
Chain of Signal transducer and activator of transcription 3 (Homo sapiens) (P40763 whole entry, looked up): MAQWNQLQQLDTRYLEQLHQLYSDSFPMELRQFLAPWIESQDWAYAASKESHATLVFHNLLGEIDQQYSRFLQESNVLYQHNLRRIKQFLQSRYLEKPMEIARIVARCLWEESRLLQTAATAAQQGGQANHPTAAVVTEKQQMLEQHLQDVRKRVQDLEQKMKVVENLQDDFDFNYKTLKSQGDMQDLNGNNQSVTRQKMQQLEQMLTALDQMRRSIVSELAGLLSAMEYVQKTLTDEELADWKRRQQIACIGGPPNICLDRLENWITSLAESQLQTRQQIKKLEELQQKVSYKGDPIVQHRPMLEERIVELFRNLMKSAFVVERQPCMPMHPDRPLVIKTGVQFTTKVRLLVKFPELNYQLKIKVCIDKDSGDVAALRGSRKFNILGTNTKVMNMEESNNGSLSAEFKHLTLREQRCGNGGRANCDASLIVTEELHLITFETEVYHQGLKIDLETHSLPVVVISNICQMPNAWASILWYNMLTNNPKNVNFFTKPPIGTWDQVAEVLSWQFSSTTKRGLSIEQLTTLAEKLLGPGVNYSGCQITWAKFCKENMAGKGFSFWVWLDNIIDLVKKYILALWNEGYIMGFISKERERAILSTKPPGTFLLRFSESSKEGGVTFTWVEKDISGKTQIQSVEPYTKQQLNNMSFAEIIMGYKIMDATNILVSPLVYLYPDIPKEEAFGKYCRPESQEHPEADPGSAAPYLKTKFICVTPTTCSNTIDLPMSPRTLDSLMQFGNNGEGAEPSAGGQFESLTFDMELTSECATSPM
Chain of Paired box protein Pax-6 (Homo sapiens) (P26367 whole entry, looked up): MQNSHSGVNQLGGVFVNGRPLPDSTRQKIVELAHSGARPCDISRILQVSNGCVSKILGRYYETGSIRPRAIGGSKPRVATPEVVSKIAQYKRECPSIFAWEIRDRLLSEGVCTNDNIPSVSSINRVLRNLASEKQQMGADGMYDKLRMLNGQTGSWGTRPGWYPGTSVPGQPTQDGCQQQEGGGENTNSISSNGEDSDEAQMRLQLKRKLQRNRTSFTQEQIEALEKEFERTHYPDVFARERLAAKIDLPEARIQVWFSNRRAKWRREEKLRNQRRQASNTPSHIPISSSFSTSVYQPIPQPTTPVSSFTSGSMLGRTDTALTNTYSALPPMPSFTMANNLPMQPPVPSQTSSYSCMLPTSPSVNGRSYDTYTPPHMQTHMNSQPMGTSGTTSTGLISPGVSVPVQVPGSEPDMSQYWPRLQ
Chain of Hepatocyte nuclear factor 6 (Homo sapiens) (Q9UBC0 whole entry, looked up, the tested form may be a part): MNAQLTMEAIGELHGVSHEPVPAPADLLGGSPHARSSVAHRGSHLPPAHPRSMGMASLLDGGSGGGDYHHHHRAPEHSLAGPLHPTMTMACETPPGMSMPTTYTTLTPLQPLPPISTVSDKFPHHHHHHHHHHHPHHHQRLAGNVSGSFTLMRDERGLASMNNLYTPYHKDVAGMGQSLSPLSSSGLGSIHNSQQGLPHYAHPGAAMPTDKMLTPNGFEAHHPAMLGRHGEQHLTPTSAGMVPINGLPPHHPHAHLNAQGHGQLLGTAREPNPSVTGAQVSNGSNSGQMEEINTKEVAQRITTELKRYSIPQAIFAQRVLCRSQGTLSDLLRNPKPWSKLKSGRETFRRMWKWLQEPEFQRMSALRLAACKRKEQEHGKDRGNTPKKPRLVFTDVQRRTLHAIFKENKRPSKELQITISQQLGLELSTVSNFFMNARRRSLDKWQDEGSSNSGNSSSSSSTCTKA
Chain of Transcription factor Sp1 (Homo sapiens) (P08047 whole entry, looked up): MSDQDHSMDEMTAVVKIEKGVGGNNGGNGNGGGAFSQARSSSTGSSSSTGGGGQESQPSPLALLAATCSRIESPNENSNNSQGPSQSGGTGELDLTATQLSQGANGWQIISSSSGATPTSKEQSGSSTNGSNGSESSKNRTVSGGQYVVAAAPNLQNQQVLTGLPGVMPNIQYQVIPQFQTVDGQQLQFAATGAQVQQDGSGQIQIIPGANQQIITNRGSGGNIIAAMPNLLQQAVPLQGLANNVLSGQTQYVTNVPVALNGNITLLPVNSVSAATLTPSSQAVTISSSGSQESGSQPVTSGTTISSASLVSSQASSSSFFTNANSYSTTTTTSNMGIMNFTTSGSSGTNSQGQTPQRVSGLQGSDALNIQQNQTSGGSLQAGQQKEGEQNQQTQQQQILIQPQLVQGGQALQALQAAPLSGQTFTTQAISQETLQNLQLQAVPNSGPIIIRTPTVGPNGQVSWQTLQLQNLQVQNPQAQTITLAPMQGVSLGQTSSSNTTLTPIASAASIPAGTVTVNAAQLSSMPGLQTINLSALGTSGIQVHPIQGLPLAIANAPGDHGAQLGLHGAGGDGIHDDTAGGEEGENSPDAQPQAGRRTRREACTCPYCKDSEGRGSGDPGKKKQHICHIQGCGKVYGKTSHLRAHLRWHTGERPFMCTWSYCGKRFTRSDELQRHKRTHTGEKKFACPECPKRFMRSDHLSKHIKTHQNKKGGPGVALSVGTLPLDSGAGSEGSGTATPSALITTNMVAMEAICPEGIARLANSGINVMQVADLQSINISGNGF
Chain of Hypoxia-inducible factor 1-alpha (Homo sapiens) (Q16665 whole entry, looked up): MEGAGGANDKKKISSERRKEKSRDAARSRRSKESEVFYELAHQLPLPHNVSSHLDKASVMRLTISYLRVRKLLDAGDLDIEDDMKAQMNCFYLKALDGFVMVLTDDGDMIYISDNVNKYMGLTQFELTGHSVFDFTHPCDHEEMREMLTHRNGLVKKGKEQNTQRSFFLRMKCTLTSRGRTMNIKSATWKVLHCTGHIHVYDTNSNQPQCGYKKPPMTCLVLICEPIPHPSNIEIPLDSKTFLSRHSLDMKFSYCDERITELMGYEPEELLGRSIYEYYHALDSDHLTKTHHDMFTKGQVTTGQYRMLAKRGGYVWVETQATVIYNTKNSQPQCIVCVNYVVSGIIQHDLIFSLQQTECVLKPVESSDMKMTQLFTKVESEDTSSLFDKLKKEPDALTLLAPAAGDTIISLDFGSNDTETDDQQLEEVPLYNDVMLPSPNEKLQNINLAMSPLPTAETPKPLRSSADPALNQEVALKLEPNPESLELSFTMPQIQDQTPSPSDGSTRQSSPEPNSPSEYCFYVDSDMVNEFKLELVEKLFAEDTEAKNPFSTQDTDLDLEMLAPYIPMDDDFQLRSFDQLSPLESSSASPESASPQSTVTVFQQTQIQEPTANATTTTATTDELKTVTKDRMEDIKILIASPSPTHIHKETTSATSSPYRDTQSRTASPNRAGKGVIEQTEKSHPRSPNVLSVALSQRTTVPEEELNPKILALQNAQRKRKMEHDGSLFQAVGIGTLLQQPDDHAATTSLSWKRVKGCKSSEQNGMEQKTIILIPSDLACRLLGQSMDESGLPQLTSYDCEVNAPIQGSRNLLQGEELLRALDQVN

Turning to `OCCOc1cccc(OCCO)c1`, the result in assay [1], in assay [2], in assay [3], in assay [4], in [5] and in assay [6] was inactive. In addition, the outcome in assay [7], in [8], in assay [9], in assay [10], in assay [11] and in assay [12] was inactive. Moreover, the compound was classed as inactive in assay [13], in [14], in assay [15] and in [16].
For the compound `COC(C)CCO` (stereo unspecified), the compound was classed as inactive in [1], in assay [3], in assay [4], in [5], in assay [17] and in assay [18]. Further, the result in assay [6], in assay [7], in [10], in [11], in assay [12] and in assay [13] was inactive. Also, the result in [14] and in assay [15] was inactive. Also, the AC50 in assay [8] is 26.6 µM (active).
On to `CC(CN1c2ccccc2Sc2ccccc21)N(C)C` (stereo unspecified), for which the result in assay [2], in [3], in assay [5], in assay [17], in assay [6] and in [10] was inactive. For the same compound, the compound was classed as inactive in assay [11], in [12], in assay [13], in assay [14] and in assay [15]. In addition, the AC50 is 40.7 µM (active) in [18], 44 µM (active) in assay [7] and 5.52 µM (active) in assay [8].
Regarding `CNC[C@H](O)c1cccc(O)c1`, the call in assay [1], in assay [2], in [3], in assay [4], in assay [5] and in [18] was inactive. Moreover, the call in assay [7], in assay [11], in [13], in assay [14], in [15] and in assay [16] was inactive. Further, in assay [8], the AC50 was 34.2 µM (active).
With `Cc1ccc(C=O)s1`, the compound was called inactive in [1], in assay [2], in assay [3], in [5], in [17] and in assay [6]. The call in [7], in assay [9], in assay [10], in assay [11], in [13] and in assay [14] was inactive. Also, the compound was classed as inactive in assay [15] and in [16]. For the same compound, in assay [8], the concentration at half-maximal activity (AC50) was 35.7 µM (active).
Take `CCCCNC(=O)NS(=O)(=O)c1ccc(N)cc1`: the outcome in assay [1], in [2], in [3], in assay [4], in assay [5] and in assay [17] was inactive. The compound was classed as inactive in [7], in assay [8], in assay [9], in assay [10], in [11] and in assay [12]. Further, the result in [13], in [14], in assay [15] and in assay [16] was inactive.
Turning to `Clc1sc(Cl)c(Cl)c1Cl`, the call in [2], in [3], in [4], in [5], in [17] and in assay [18] was inactive. In addition, the outcome in [6], in assay [7], in assay [8], in [9], in assay [10] and in assay [11] was inactive. For the same compound, the outcome in assay [12], in assay [13], in assay [14], in assay [15] and in [16] was inactive.

What is called AC50 is the concentration giving half of the maximal activity seen.
